The record followed here is PubChem BioAssay (NCI).

Compounds without any hit were thinned out: in the full panel of roughly 83,000, 20% have a hit.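 Growth was measured after 48 h exposure to one concentration of compound in 96-well plates. Values under 10 count as active.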 A number with no mark means an inactive call. Activity calls are given as the source filed them.

Among the test systems are SR leukemia; OVCAR-8 ovarian; OVCAR-5 ovarian; OVCAR-4 ovarian; SK-OV-3 ovarian; IGROV1 ovarian; OVCAR-3 ovarian; HS 578T breast; NCI/ADR-RES ovarian; T-47D breast; BT-549 breast; MDA-MB-435 melanoma; SW-620 colon; MCF7 breast; HCT-116 colon; KM12 colon; HCC-2998 colon.
What all share (assay): NCI-60 one-dose screen, 48 h (100 = growth as untreated, 0 = no growth, -100 = all killed)
What all share (settings): 10 µM unless noted

In the case of `OCCCCc1nccc2c1[nH]c1ccccc12`, the growth in the assay with SR leukemia is 140%; in the assay with OVCAR-8 ovarian, 102%; with OVCAR-5 ovarian, 98.4%; with OVCAR-4 ovarian it was 89.6%; with SK-OV-3 ovarian, 112%; in the assay on IGROV1 ovarian, 81.9%. For the same compound, the growth was 105% in the assay with OVCAR-3 ovarian; 106% with HS 578T breast; 108% in the assay with NCI/ADR-RES ovarian; 110% in the assay on T-47D breast; 57.5% in the assay on BT-549 breast; 85.7% in the assay with MDA-MB-435 melanoma. Further, the growth was 108% with SW-620 colon, 89% in the assay on MCF7 breast, 101% in the assay on HCT-116 colon and 110% with KM12 colon.
For the compound `COc1cc2cc(Oc3ccc(NC(=O)Nc4cc(C(F)(F)F)cc(C(F)(F)F)c4)cc3)c(C)nc2cc1OCCN1CCCCC1`, the growth is -29.5% (active) with SR leukemia; -48.1% (active) in the assay with OVCAR-8 ovarian; -65.9% (active) with OVCAR-5 ovarian; -90.6% (active) with OVCAR-4 ovarian; -78.4% (active) with IGROV1 ovarian; -91.4% (active) in the assay on OVCAR-3 ovarian. In addition, the growth with HS 578T breast is -44.1% (active); in the assay on NCI/ADR-RES ovarian, -66.9% (active); with T-47D breast, -39.7% (active); in the assay with BT-549 breast, 94.3%; in the assay on MDA-MB-435 melanoma it was -94.4% (active); with SW-620 colon, -84.4% (active). In addition, the growth was -84.8% (active) in the assay on MCF7 breast, -76.8% (active) with HCT-116 colon and -94.5% (active) in the assay with HCC-2998 colon.
For `OC(COc1cccc2ccccc12)CN1CCN(c2ccccc2)CC1` (stereo unspecified), the growth in the assay with SR leukemia is 130%; with OVCAR-8 ovarian, 100%; with OVCAR-5 ovarian, 102%; in the assay on OVCAR-4 ovarian it was 91.9%; in the assay on SK-OV-3 ovarian, 93.7%; with IGROV1 ovarian, 122%. For the same compound, the growth is 107% in the assay with HS 578T breast; 98% in the assay on NCI/ADR-RES ovarian; 86.2% with T-47D breast; 95.3% in the assay with BT-549 breast; 88.2% in the assay with MDA-MB-435 melanoma; 96.4% with MCF7 breast. The growth was 86.9% with HCT-116 colon and 95.3% in the assay with KM12 colon.
Consider `NC(=Nc1ccc(N)cc1)C(N)=Nc1ccc(N)cc1`, for which the growth with SR leukemia was 134%; in the assay with OVCAR-8 ovarian, 85.3%; with OVCAR-5 ovarian, 105%; in the assay with OVCAR-4 ovarian, 101%; in the assay on SK-OV-3 ovarian, 126%; with IGROV1 ovarian, 84.7%. In addition, the growth in the assay on OVCAR-3 ovarian is 94.1%; in the assay on HS 578T breast, 114%; in the assay on NCI/ADR-RES ovarian it was 99.6%; in the assay on T-47D breast, 104%; in the assay on BT-549 breast it was 64.3%; in the assay with MDA-MB-435 melanoma, 104%. Further, the growth in the assay with SW-620 colon is 99.2%; in the assay on MCF7 breast, 90.4%; with HCT-116 colon, 95.9%; with KM12 colon it was 108%.
Consider `CC(C)OC(=O)NNC(=O)c1ccncc1`, for which the growth in the assay with SR leukemia is 104%; in the assay on OVCAR-8 ovarian it was 99.1%; in the assay with OVCAR-5 ovarian, 98.5%; in the assay with OVCAR-4 ovarian, 101%; with SK-OV-3 ovarian, 106%; with IGROV1 ovarian, 98%. Besides, the growth in the assay with OVCAR-3 ovarian was 93.4%; in the assay on HS 578T breast, 106%; in the assay with NCI/ADR-RES ovarian, 109%; with T-47D breast, 106%; with MDA-MB-435 melanoma it was 109%; in the assay with SW-620 colon, 98.2%. The growth is 88% with MCF7 breast, 97.5% in the assay with HCT-116 colon, 119% with HCC-2998 colon and 115% in the assay with KM12 colon.
Take `COc1ccc(-c2nnc(-c3ccc4c(c3)nc(-c3ccccc3)n4C3CCCCC3)o2)cc1`: the growth in the assay with SR leukemia is 58.3%; in the assay on OVCAR-8 ovarian it was 30.8%; in the assay with OVCAR-5 ovarian, 95.4%; with OVCAR-4 ovarian it was 51%; in the assay with SK-OV-3 ovarian, 84.2%; in the assay with IGROV1 ovarian, 89.4%. For the same compound, the growth with HS 578T breast is 103%; with NCI/ADR-RES ovarian, 40.1%; in the assay on T-47D breast, 4.1% (active); in the assay on BT-549 breast it was 30.9%; in the assay with MDA-MB-435 melanoma, 59.6%; in the assay with SW-620 colon, 71.3%. Further, the growth in the assay on MCF7 breast was 33.2%; in the assay with HCT-116 colon it was 34.7%; in the assay with HCC-2998 colon it was 81.5%; in the assay on KM12 colon, 39.9%.
For the compound `CCCCC1COc2cccc3c(SCC(=O)N(C)c4cccc(Cl)c4)cc[n+]1c23` (stereo unspecified), the growth was 100% in the assay on SR leukemia; 118% with OVCAR-8 ovarian; 109% in the assay on OVCAR-5 ovarian; 129% in the assay on OVCAR-4 ovarian; 108% with SK-OV-3 ovarian; 112% in the assay with IGROV1 ovarian. Also, the growth with OVCAR-3 ovarian was 121%; with HS 578T breast, 109%; in the assay on NCI/ADR-RES ovarian it was 111%; in the assay on T-47D breast, 107%; in the assay on BT-549 breast it was 107%; in the assay on MDA-MB-435 melanoma, 120%. Further, the growth was 110% in the assay on SW-620 colon; 94.3% with MCF7 breast; 104% in the assay with HCT-116 colon; 104% in the assay with HCC-2998 colon; 103% in the assay on KM12 colon.
For `Cc1cc(C)on1`, the growth was 70.8% in the assay with SR leukemia; 92.4% with OVCAR-8 ovarian; 116% with OVCAR-5 ovarian; 98% in the assay on OVCAR-4 ovarian; 111% in the assay with SK-OV-3 ovarian; 110% with IGROV1 ovarian. For the same compound, the growth in the assay on HS 578T breast is 102%; with NCI/ADR-RES ovarian, 109%; with T-47D breast it was 94.4%; in the assay on MDA-MB-435 melanoma it was 99.5%; in the assay with SW-620 colon, 110%; with MCF7 breast it was 96.6%. In addition, the growth in the assay on HCT-116 colon is 110%; with HCC-2998 colon, 94.5%.
Take `O=C1c2cccc3c(-c4ccc(-c5nc6c7ccccc7c7ccccc7c6[nH]5)cc4)ccc(c23)C(=O)N1CCN1CCNCC1`: the growth in the assay on SR leukemia was 5.99% (active); with OVCAR-8 ovarian, 20.2%; in the assay on OVCAR-5 ovarian it was 108%; in the assay with OVCAR-4 ovarian, -23.2% (active); in the assay with SK-OV-3 ovarian, 102%; with IGROV1 ovarian, 72.4%. Also, the growth with OVCAR-3 ovarian was 91.5%; with HS 578T breast, 108%; with NCI/ADR-RES ovarian it was 57.8%; in the assay with T-47D breast, 67.5%; with BT-549 breast, 95.4%; with MDA-MB-435 melanoma it was 100%. Moreover, the growth in the assay on SW-620 colon is 25.2%; with MCF7 breast it was -6.7% (active); with HCT-116 colon it was -12.3% (active); in the assay on HCC-2998 colon it was 85.5%; in the assay on KM12 colon, 21.6%.
Take `CC(C)(C)N1CC(OC(N)=O)C1`: the growth was 128% in the assay on SR leukemia; 84.9% in the assay on OVCAR-8 ovarian; 110% in the assay with OVCAR-5 ovarian; 101% in the assay with OVCAR-4 ovarian; 113% in the assay on SK-OV-3 ovarian; 110% in the assay with IGROV1 ovarian. Besides, the growth in the assay with HS 578T breast is 116%; in the assay on NCI/ADR-RES ovarian, 117%; in the assay with T-47D breast it was 93.3%; in the assay with BT-549 breast, 94.4%; in the assay with MDA-MB-435 melanoma, 96.5%; in the assay on SW-620 colon, 104%. The growth is 102% in the assay with MCF7 breast, 99.4% in the assay on HCT-116 colon and 108% in the assay on KM12 colon.
